DRD3 agonist: D3 dopamine receptor (human) agonism; P35462; D3R DiscoveRx beta-arrestin cells, luminescence, 90 min; max activation, %; actives 0.58% (n = 410,000); AID 652048; in the data active means max activation above about 30%
Target sequence (P35462 whole entry, looked up): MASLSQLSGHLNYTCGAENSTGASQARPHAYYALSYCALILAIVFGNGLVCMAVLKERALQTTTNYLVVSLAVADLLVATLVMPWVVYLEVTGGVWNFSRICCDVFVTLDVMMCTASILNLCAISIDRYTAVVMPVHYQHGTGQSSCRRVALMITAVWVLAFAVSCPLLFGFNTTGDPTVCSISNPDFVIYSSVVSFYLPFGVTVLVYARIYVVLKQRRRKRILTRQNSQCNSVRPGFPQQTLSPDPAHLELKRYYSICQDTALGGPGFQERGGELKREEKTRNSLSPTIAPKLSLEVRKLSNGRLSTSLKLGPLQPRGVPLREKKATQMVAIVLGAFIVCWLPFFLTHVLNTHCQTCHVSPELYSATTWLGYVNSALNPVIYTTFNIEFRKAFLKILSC
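Agonist-mode cell screen: cells plated at 1500/well and incubated overnight at 37 °C, then exposed to library compounds for 90 min at 37 °C. Detection reagent was added for 30–60 min at room temperature, and luminescence was read.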
HepG2 viability: kills HepG2 cells in TGF-b inhibitor counter-screen | HepG2 CAGA-GFP viability, ATP luminescence, 18 h | Potency, µM (titrated, usually from 46.1 µM), usual class: cytotoxic | actives 0.76% (n = 410,000)
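HepG2 CAGA-GFP cells (1000/well, DMEM with 1% FBS) received compound, then TGF-beta at 500 pg/mL final, and were incubated 18 hours at 37 degrees C. Viability was read by CellTiter-Glo luminescence. Media-only wells were set as complete cell-killing and DMSO as no toxicity.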
ATXN viability: viability counter-screen for ATXN expression inhibitors; Potency, µM (doses to about 56.7 µM), usual class: cytotoxic; actives 0.49% (n = 400,000); S2 cells (HEK-293 line with an ATXN2-luciferase reporter) viability, CellTiter-Fluor protease fluorescence, 24 h; AID 651635; further: nearly all actives have a fitted effect of over 40% in size
DRD3 antagonist: antagonists of human D3 dopamine receptor; P35462; D3R cells, DiscoveRx beta-arrestin luminescence, antagonist mode; active compounds read low; max response, negative = inhibition, %; actives 2.5% (n = 360,000); AID 652054; in the data active means max response below about -50%; inconclusive means no clear call, values can overlap the other calls
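Cells expressing the human receptor were seeded at 1500 cells/well, incubated overnight at 37 degrees C in 5% CO2, then exposed to library compounds with dopamine controls for 90 minutes at 37 degrees C before luminescent detection.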
TGFb SMAD3 inh: blocks TGF-b signaling | HepG2 CAGA-GFP TGF-b/SMAD3 reporter, GFP fluorescence, 18 h; TGF-beta stimulated, 500 pg/mL final | Potency, µM (top dose mostly 46.1 µM), actives largely listed as inhibitors | actives 1.2% (n = 410,000); further: nearly all actives have a fitted effect of over 65% in size
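HEPG2 CAGA-GFP reporter cells (1000/well, DMEM with 1% FBS) received compounds, then recombinant TGF-beta at 500 pg/mL final for 18 hours at 37 degrees C. Per-cell GFP summed per well was normalised to unstimulated and stimulated DMSO controls before curve fitting.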
ATXN2 expr inh: ATXN2 expression inhibition | HEK-293 ATXN2-luciferase reporter, luminescence, 24 h | Potency, µM (top dose mostly 57 µM), actives largely listed as inhibitors | actives 0.72% (n = 360,000); further: nearly all actives have a fitted effect of over 55% in size
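qHTS (up to 57 uM final) was run with 24 h compound exposure of reporter cells at 37 °C. Each well was multiplexed: SteadyGlo luminescence measured ATXN2-luciferase expression after a fluorogenic Gly-Phe-AFC viability readout (25 uM final).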
Hits are given with their value. An excerpt weighted towards active compounds, which were near 4.8% of everything screened. Unless noted, the call rests on the fitted dose curve; in most records, active means well fitted curve in the direction sought with a large enough effect; inconclusive means small, poorly fitted or top-dose-only effect, or another doubt; inactive means no such curve, though single readings can be large; an effect the other way counts as inactive or inconclusive.

How did COc1ccccc1CNC(=O)CN1C(=O)COc2ccc(S(=O)(=O)Nc3ccccc3)cc21 do in these assays?
DRD3 agonist: inactive; HepG2 viability: inactive; ATXN viability: inconclusive; TGFb SMAD3 inh: inconclusive; ATXN2 expr inh: inactive

How did CCCCc1cc(=O)oc2cc(OCC(=O)NC3CCN(Cc4ccccc4)CC3)ccc12 do in these assays?
DRD3 agonist: inactive; HepG2 viability: inactive; ATXN viability: inactive; DRD3 antagonist: -54; TGFb SMAD3 inh: inactive; ATXN2 expr inh: inactive

How did COc1ccc(-c2nn(C)c3sc(C(=O)Nc4cccc(F)c4)cc23)cc1OC do in these assays?
DRD3 agonist: inactive; HepG2 viability: inactive; ATXN viability: inactive; TGFb SMAD3 inh: inactive; ATXN2 expr inh: inconclusive

How did Cn1c(CCCNC(=O)c2ccccc2)nc2ccccc21 do in these assays?
DRD3 agonist: inactive; HepG2 viability: inactive; ATXN viability: inactive; DRD3 antagonist: -54; TGFb SMAD3 inh: inactive; ATXN2 expr inh: inactive

How did CCC(CC)COC(=O)C(C#N)c1nc2ccccc2nc1N1CCN(CC)CC1 (stereo unspecified) do in these assays?
DRD3 agonist: inactive; HepG2 viability: inactive; ATXN viability: 28µM; DRD3 antagonist: inconclusive; TGFb SMAD3 inh: inconclusive; ATXN2 expr inh: inconclusive

What do the screens show for `O=C(Oc1ccc(F)cc1)c1cccnc1`?
DRD3 agonist: inactive; HepG2 viability: inactive; ATXN viability: inactive; DRD3 antagonist: inactive; TGFb SMAD3 inh: inactive

What do the screens show for `CC(=O)c1c(C)[nH]c2ccc(OCC(O)CNCCc3ccccc3)cc12` (stereo unspecified)?
HepG2 viability: inactive; TGFb SMAD3 inh: inactive

What do the screens show for `Cc1cc(-c2ccccc2)c2c(n1)sc1c(O)cc(=O)[nH]c12`?
DRD3 agonist: inactive; HepG2 viability: inactive; ATXN viability: inactive; DRD3 antagonist: inactive; TGFb SMAD3 inh: inactive; ATXN2 expr inh: inactive

What do the screens show for `COC(=O)c1cc2c(C)c(C)c3ccccn3c-2c1C(=O)OC`?
DRD3 agonist: inactive; HepG2 viability: inactive; ATXN viability: inactive; DRD3 antagonist: -52; TGFb SMAD3 inh: inactive; ATXN2 expr inh: inactive

Results for Cc1cc(C)nc(SCc2ccc(C(=O)NNC(=O)Nc3cccc(Cl)c3)cc2)n1 ?
DRD3 agonist: inactive; HepG2 viability: inactive; ATXN viability: inconclusive; DRD3 antagonist: -58; TGFb SMAD3 inh: inconclusive; ATXN2 expr inh: inconclusive

What do the screens show for `Cc1ccc2[nH]c(-c3ccccc3)c(CN3CCN(C)CC3)c(=O)c2c1`?
DRD3 agonist: inactive; HepG2 viability: inactive; ATXN viability: inactive; DRD3 antagonist: -76; TGFb SMAD3 inh: inconclusive; ATXN2 expr inh: inactive

How did CCc1nnc(NC(=O)c2ccc(S(=O)(=O)N(CC(C)C)CC(C)C)cc2)o1 do in these assays?
DRD3 agonist: inactive; HepG2 viability: inactive; ATXN viability: inactive; DRD3 antagonist: -107.3; TGFb SMAD3 inh: inconclusive; ATXN2 expr inh: inconclusive

Results for CN1CCN(c2nc(-c3ccccc3)cc(C(F)(F)F)n2)CC1 ?
DRD3 agonist: inactive; HepG2 viability: inactive; ATXN viability: inconclusive; DRD3 antagonist: -70; TGFb SMAD3 inh: inactive; ATXN2 expr inh: inconclusive

How did CC(=O)Nc1cccc(-c2csc(C(C)(O)c3cccc(F)c3)n2)c1 (stereo unspecified) do in these assays?
DRD3 agonist: inactive; HepG2 viability: inactive; ATXN viability: inactive; DRD3 antagonist: inconclusive; TGFb SMAD3 inh: inactive; ATXN2 expr inh: inactive

Results for CCC(NC(=O)c1cccc(Cn2cc([N+](=O)[O-])cn2)c1)c1ccc(C(C)C)cc1 (stereo unspecified) ?
DRD3 agonist: inactive; HepG2 viability: inactive; ATXN viability: inactive; DRD3 antagonist: -52.8; TGFb SMAD3 inh: inactive; ATXN2 expr inh: inactive

What do the screens show for `OC(CSc1ccc(F)cc1)CN1CCN(c2ccccc2)CC1` (stereo unspecified)?
DRD3 agonist: inactive; HepG2 viability: inactive; ATXN viability: inactive; DRD3 antagonist: -72.3; TGFb SMAD3 inh: inactive; ATXN2 expr inh: inactive

What do the screens show for `COc1ccc(OC)c2sc(N3CCN(C(=O)c4ccc5c(c4)CCCC5)CC3)nc12`?
DRD3 agonist: inactive; HepG2 viability: inactive; ATXN viability: inconclusive; TGFb SMAD3 inh: inconclusive; ATXN2 expr inh: inconclusive

Results for O=C(O)C1CCN(S(=O)(=O)c2cccc3cccnc23)CC1 ?
DRD3 agonist: inactive; HepG2 viability: inactive; ATXN viability: inactive; DRD3 antagonist: inactive; TGFb SMAD3 inh: inactive; ATXN2 expr inh: inactive
